HCMV inh – inhibitors of human cytomegalovirus; HFF cells, HCMV-luciferase reporter, 72 h; active compounds read low; activity change, negative = inhibition, % at 57.5 µM; 4.5% of 410,000 active; AID 1259415; in the data active = activity change below about -60%; inconclusive = no clear call, values can overlap the other calls; inactive = above about -39%
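Human foreskin fibroblasts infected with luciferase-reporter HCMV at MOI 1 PFU/cell, compounds at two doses. Luciferase measured 72 h post infection; normalized to buffer-only basal and Salinomycin (10uM) controls.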
LASV entry inh – Lassa virus entry inhibition; 1.2% of 300,000 active; Lassa virus pseudotype entry inhibition, cell reporter; AID 540256; Potency, µM (doses to about 37.9 µM), for the others: top-dose activity change, negative = inhibition, usual class: inhibitors; calls by dose curve; tested in HEK293 cells; note: potency is the fitted concentration of half-maximal effect; nearly all actives have a fitted effect of over 50% in size
Pf growth 48h – P. falciparum growth inhibition at 48 hours (one generation) | P. falciparum luciferase growth in erythrocytes, 48 h | Potency, µM (series often up to 28.7 µM), inactives show top-dose activity change, negative = inhibition, usual class: inhibitors | 5.9% of 310,000 active; note: potency is the fitted concentration of half-maximal effect
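Growth was read as firefly luciferase luminescence after a 48 h, 37 C, 5% CO2 exposure of compounds to reporter-bearing P. falciparum cultures (0.1% parasitemia, 2% hematocrit final) in Albumax-supplemented RPMI 1640.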
Pf growth 96h – P. falciparum growth inhibition at 96 hour, primary screen for plastid delayed-death inhibitors | P. falciparum luciferase reporter growth, 96 h | Potency, µM (top dose mostly 28.7 µM), for inactives: top-dose activity change, negative = inhibition, actives largely listed as inhibitors | 6.9% of 320,000 active | AID 504834; note: potency is the fitted concentration of half-maximal effect
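Infected RBCs, 2% Hct / 0.05% parasitemia final; luciferase-reporter P. falciparum; cpd 96 h, 37 C, 5% CO2; luciferase detection reagent; luminescence.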
MARV entry inh – Marburg virus entry inhibition; Marburg virus pseudotyped entry inhibition, cell reporter; Potency, µM (highest dose often 37.8 µM), inactives show at the top dose activity change, negative = inhibition, usual class: inhibitors; 1.8% of 300,000 active; AID 540276; calls by dose curve; tested in HEK293 cells; note: potency is the fitted concentration of half-maximal effect
HCV inhibitor – inhibitors of hepatitis C virus infection; Huh7.5.1 HCVcc-Cre infection, luciferase reporter, 44 h; Potency, µM (highest dose often 41.8 µM), without a hit: at the highest dose activity change, negative = inhibition, hits mostly inhibitors; 3.4% of 340,000 active; AID 651820; note: potency is the fitted concentration of half-maximal effect
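Reporter virus HCVcc-Cre (~0.5 moi) infects cells exposed to compound; seeding density 1,000 cells/well with 4 h settling beforehand. Luminescence, 15 sec read, taken 44 h post-infection following a 15 min RT substrate incubation.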
* hit, by the source's call; i = inactive; u = inconclusive; x = no result shown; ! = a repeat was not active; [ ] = remark or other dose. A selection: hits, their analogues and other compounds. The true share with any hit is near 14%. Unless noted, calls come from the whole dose curve; as a rule, active = well fitted inhibition curve with a large enough effect; inconclusive = small, poorly fitted or top-dose-only effect, or another doubt; inactive = no such curve, though single readings can be large or run the other way. % is set by controls: 0 for no effect and ±100 for the full control effect.

SMILES | HCMV inh | LASV entry inh | Pf growth 48h | Pf growth 96h | MARV entry inh | HCV inhibitor
O=S(=O)(NCC(c1ccco1)N1CCc2ccccc2C1)c1ccc(F)cc1 (stereo unspecified) | 16.9 | -26.5% | 7.4% | 63.4% | -26.2%[46.1 µM] | 7.7%
Cc1ccc(C)c(NC(=O)c2ccc3c(c2)N(Cc2ccc(F)cc2)C(=O)CS3=O)c1 (stereo unspecified) | u | u | 3.29µM* | -11.5% | 2.59µM* | u
COc1cc(OC)c(OC)cc1CNCCSc1nnnn1-c1ccccc1 | -14.9 | 0.4%[46.1 µM] | x | x | 6.1%[46.1 µM] | x
Clc1ccccc1Nc1nc(-c2ccncc2)nc2ccccc12 | 1.7 | x | 13.1µM* | u | x | 7.08µM*
O=C(/C=C/[C@H]1O[C@@H](n2cnc3c(NC(=O)c4ccccc4)ncnc32)[C@H](O)[C@@H]1O)NCc1ccc2c(c1)OCO2 | -0.1 | x | x | x | x | x
Cn1c(=O)c2c(nc(SCCN3CCOCC3)n2Cc2ccccc2)n(C)c1=O | -11.0 | -11.1% | -14.8% | -10.2% | 1.12µM* | -5.4%
Cc1cccc(N2CCN(C(=O)NC(C)c3ccc(F)c(F)c3)CC2)c1C (stereo unspecified) | 8.0 | u | 11.7µM* | 11.7µM* | u | 10.3%
CCN(CC)S(=O)(=O)c1cccc(-n2c(O)c(C=Nc3ccccc3C(=O)O)c3ccccc3c2=O)c1 | -79.5* | x | 13.1µM* | 7.38µM* | x | u
CC(C)(C)[C@@H]1C=C(C(=O)N2CCN(Cc3ccccc3)CC2)O[C@H](OCc2ccc(CO)cc2)C1 | 37.1 | x | u | 14.7µM* | x | 13.4%
O=C(CCCSc1nc2ccccc2[nH]1)N1CCN(c2ccccc2)CC1 | -16.0 | -31.4% | u | u | u | u
COc1cc(NC(=O)c2ccc(N)nc2)cc(C(=O)Nc2cccc(C(F)(F)F)c2)c1 | 19.9 | x | 0.738µM* | 0.738µM* | x | -1.1%
CC(=O)Nc1cccc(Nc2nc(-c3ccccc3F)nc3ccccc23)c1 | -8.6 | -29.5%[46.1 µM] | -27.7% | u | u | u
CC1(C(=O)NCc2cccs2)CCN1C(=O)Cc1ccc(Cl)cc1Cl (stereo unspecified) | -26.7 | x | x | x | x | x
CC(C)(C)OC(=O)/C=C/[C@@H]1Cc2cc(C(F)(F)F)ccc2N1 | 14.0 | x | x | x | x | x
COC(=O)c1ccc(C(=O)N2CCCC(Nc3ccc(F)c(F)c3)C2)cc1 (stereo unspecified) | -8.5 | -7.4% | 13.0% | 1.0% | -3.0% | x
Cc1ccc(CNc2ncnc3ccc(-c4ccoc4C)cc23)o1 | -29.6 | x | x | x | x | x
CN1/C(=C\C=Nc2cc(S(=O)(=O)N3CCOCC3)ccc2N2CCOCC2)C(C)(C)c2ccccc21 | u | -7.1% | -24.6% | 8.28µM* | -12.7%[46.1 µM] | 7.7%
Cc1ccc(-c2nnc3n2N=C(c2ccccc2)CS3)cc1 | 0.7 | -4.3% | -7.7% | 38.7% | 20.5% | -3.6%
COC(=O)Cc1c(CSc2ccccc2)oc2ccc(O)c(CN(C)C)c12 | u | -22.9%[46.1 µM] | u | u | 0.3%[46.1 µM] | u
COCCn1nnnc1C(c1cc2cc(C)cc(C)c2[nH]c1=O)N1CCN(c2ccccc2F)CC1 (stereo unspecified) | x | u | 11.7µM* | u | u | 5.9%
CC(C)CN(C(=O)CN(C)CC(=O)Nc1ccccc1C#N)c1c(N)n(CC(C)C)c(=O)[nH]c1=O | -19.8 | 12.5%[46.1 µM] | x | x | 6.9%[46.1 µM] | 8.4%
CCN1C(=O)[C@@H]2[C@@H](c3ccc(-c4ccc(OC)cc4)c(OC)c3)N3CCCC[C@@]3(C(=O)OC)[C@@H]2C1=O | 14.5 | x | 2.94µM* | 4.15µM* | x | 1.6%
COc1ccccc1NC(=O)Nc1cc(NC(=O)Nc2ccccc2OC)c(C)nc1C | u | u | u | 6.57µM* | u | -4.2%
CC(C)Cn1c(N)c(C(=O)COC(=O)c2ccc3ccccc3n2)c(=O)n(C)c1=O | 16.1 | 15.2% | -17.4% | 4.15µM* | -15.5% | u
CCOc1ccc(CN(C(=O)c2oc3cc(C)ccc3c2C)C2CCS(=O)(=O)C2)cc1 (stereo unspecified) | 13.8 | 13µM* | x | u | u | u
SMILES | HCMV inh | LASV entry inh | Pf growth 48h | Pf growth 96h | MARV entry inh | HCV inhibitor
Cc1ccccc1S(=O)(=O)Cc1ccc(C(=O)NCc2cccnc2)o1 | 6.2 | u | -8.5% | 9.28µM* | u | 10.0%
Cc1ccc(S(=O)(=O)N2CCC(C(=O)NCCN3CCOCC3)CC2)cc1 | -25.4 | x | x | x | x | x
Cc1ccc2c(C)c(C(=O)N(Cc3ccc(Cl)cc3)C3CCS(=O)(=O)C3)oc2c1 (stereo unspecified) | 6.6 | -28.9%[46.1 µM] | x | x | -22.8%[46.1 µM] | x
O=[N+]([O-])c1ccc2ncnc(N3CCN(Cc4ccc5c(c4)OCO5)CC3)c2c1 | -79.7* | x | u | u | x | u
CN1CCCN(c2ncnc3scc(-c4ccc(F)cc4)c23)CC1 | -23.8 | x | 5.2% | -0.7% | x | u
Cc1ccc(C(=O)Nc2nnc(COCCO)s2)cc1 | 64.1 | x | x | x | x | x
Cc1ccccc1NC(=O)Cc1nc(COC(=O)Cc2c(F)cccc2Cl)cs1 | 0.5 | x | u | u | x | u
CCOC(=O)c1[nH]c2ccccc2c1NC(=O)c1ccc(S(=O)(=O)N2CCCCC2)cc1 | -20.9 | u | u | 9.28µM* | -24.1% | -16.5%
CCc1ccc(NC(=S)NC2CC3CCCC(C2)N3Cc2cccs2)cc1 (stereo unspecified) | -31.4 | u | u | 2.08µM* | u | 7.94µM*
COc1cccc(NC(=O)N(CCCN2CCOCC2)C(C)c2cc3cccc(OC)c3o2)c1 (stereo unspecified) | 47.5 | u | u | u | -14.2% | -20.5%
COCCNC(=O)CN(C(=O)CCC(=O)Nc1ccccn1)c1ccc(C)c(C)c1 | 20.3 | 2.7%[46.1 µM] | -17.6% | 9.28µM* | 7.5%[46.1 µM] | 23.4%
Cc1cc(OC(C)C(=O)NCC2CCCO2)cc(C)c1Cl (stereo unspecified) | -3.0 | x | 3.9% | 5.22µM* | x | -13.1%
CC(C)NC(=O)CCn1c(SCc2c(F)cccc2Cl)nc2c(sc3ccccc32)c1=O | -11.8 | 25.5%[46.1 µM] | x | x | -17.8%[46.1 µM] | x
COc1ccccc1NC(=O)CN1C(=O)CCSc2ccccc21 | 29.8 | x | x | x | -2.2%[46.1 µM] | x
Cc1nc(SCC(=O)NCC2CCCO2)c2c3c(sc2n1)CCCC3 (stereo unspecified) | 17.9 | -2.8% | -10.3% | 8.2% | -18.6%[46.1 µM] | -28.5%
O=C1NC(=O)/C(=C/c2cccc(O)c2)N1 | -7.9 | x | 40.0% | 62.4% | x | 3.0%
COc1ccccc1-n1cnc2cc(NCc3ccccc3O)ccc21 | -35.1 | x | u | u | x | u
COc1ccc(S(=O)(=O)N2CCN(C(=S)NC3CCCCC3)CC2)cc1 | 2.5 | -4.5% | 0.928µM* | 6.0% | 0.0%[46.1 µM] | 8.5%
Cc1nc2nc(NC(=O)c3ccccc3F)[nH]n2c(=O)c1Cl | 72.0 | u | x | x | -0.3%[46.1 µM] | x
C[C@@H]1C=CC(=O)O[C@@H]1c1ccc(C(F)(F)F)cc1 | x | x | u | 2.33µM* | x | x

Source: PubChem (National Center for Advancing Translational Sciences (NCATS))
